This is an account of results in PubChem BioAssay AID2284324 (EPA ToxCast).

Records with an inconclusive call do not appear. Calls of active or inactive are those of the source. How the source made its calls: active means hit-call score of the fitted dose curve at least 0.9, where 1 is the maximum; inconclusive means response in the unintended direction; inactive means score below 0.9.

The test system of the experiment is Japanese medaka Glucocorticoid Receptor (GR), gene 101170451. The experiment can be described thus: ATG_jmGR_EcoTox2: Attagene TRANS-FACTORIAL EcoTox-2 HepG2 Assay for Japanese medaka Glucocorticoid Receptor (GR). The protocol:
ATG_EcoTox2 is a cell-based, multiplexed assay created by modifying the existing Attagene TRANS-FACTORIAL system to include a panel of nuclear receptors from some or all the following species: human (Homo sapiens), african clawed frog (Xenopus laevis), rainbow trout (Oncorhynchus mykiss), japanese medaka (Oryzias latipes), and zebrafish (Danio rerio). The ECOTOX2-FACTORIAL format uses HepG2, a human liver cell line, with measurements taken at 24 hours after chemical dosing in a 24-well plate. ATG_jmGR_EcoTox2 is one of 29 assay components calculated in the ATG_EcoTox2 assay. It is designed to make measurements of mRNA induction, a form of inducible reporter, as detected with fluorescence intensity signals by Reverse transcription polymerase chain reaction (RT-PCR) and Capillary electrophoresis technology.The assay endpoint ATG_jmGR_EcoTox2 was analyzed in the positive analysis fitting direction relative to DMSO as the negative control and baseline of activity. Using a type of inducible reporter, measures of mRNA for gain-of-signal activity can be used to understand the reporter gene at the transcription factor-level as they relate to the gene for glucocorticoid receptor. Furthermore, this assay endpoint can be referred to as a primary readout, because this assay has produced multiple assay endpoints where this one serves a reporter gene function. To generalize the intended target to other relatable targets, this assay endpoint is annotated to the nuclear receptor intended target family, where the subfamily is steroidal.
Human liver HepG2 cells are transiently transfected with multiple reporter transcription units (MRTUs) in 6-well plates using FuGene 6 reagent (Roche; 3 ml FuGene/1 mg DNA). The MRTU constructs are regulated by a cis-regulating element (promoter). Each RTU expresses a GAL4-UAS that regulates the transcription of a nearby target reporter gene sequence. A major difference between the CIS and TRANS system is that in CIS activities of endogenous TFs are measured, whereas the TRANS assay evaluates changes in activities of exogenous, chimeric NR-Gal4 proteins. […] At the end of 24 hour incubation, total RNA was isolated using TriZol reagent (Invitrogen). The isolated RNA is then reverse-transcribed using oligo(dT) primer and Mo-MLV reverse transcriptase (Invitrogen) with DNAse I (Ambion) treatment for 30 min. The one-tenth of the produced cDNA was amplified by PCR using Taq DNA polymerase (Invitrogen) and two reporter sequence-specific primers. The PCR products were fluorescently labeled by primer extension with 6-arboxyfluorescein (6-FAM) 5'-labeled reporter sequence-specific primer (2 min at 95 C, 20 s at 68 C and 10 min at 72 C) and these products were digested with 5U of HpaI (New England Biolabs) for 2h at 37 C. The fragments were purified using Qiaquick PCR columns (Qiagen), analyzed on an ABI 3130xL genetic analyzer (Applied Biosystems) with peak positions identified by using a set of X-rhodamine (ROX)-labeled MapMarker1000 molecular weight standards (BioVentures). The raw capillary electrophoresis data was processed using Attagraph software (Attagene).

The AC50 is the midpoint of the concentration-response curve, whichever way the signal moves. In the case of `C[C@@H]1C[C@H]2[C@@H]3CCC4=CC(=O)C=C[C@]4(C)[C@@]3(F)[C@@H](O)C[C@]2(C)[C@@]1(O)C(=O)COP(=O)(O)O`, the AC50 is 0.0148 µM (active).

Consider `CC(C)(Oc1ccc(C2CC2(Cl)Cl)cc1)C(=O)O` (stereo not drawn), for which the result was inactive.

Turning to `CC(C)(Oc1ccc(Cl)cc1)C(=O)O`, the outcome was inactive.

Take `CC(C)(Oc1ccc(CCNC(=O)c2ccc(Cl)cc2)cc1)C(=O)O`: the outcome was inactive.

For `Cc1ccc(C)c(OCCCC(C)(C)C(=O)O)c1`, the molecule was classed as inactive.

Turning to `C[C@]12C=CC(=O)C=C1CC[C@@H]1[C@@H]2C(=O)C[C@@]2(C)[C@H]1CC[C@]2(O)C(=O)CO`, the outcome was inactive.

Consider `CC(C)OC(=O)C(C)(C)Oc1ccc(C(=O)c2ccc(Cl)cc2)cc1`, for which the outcome was inactive.

Regarding `Cc1cccc(Nc2cc(Cl)nc(SCC(=O)O)n2)c1C`, the result was inactive.
